Compound activity: PubChem BioAssay, National Center for Advancing Translational Sciences (NCATS)
D1 agonist – human D1 receptor agonism. P21728. HEK293 T-REx D1 cells, calcium flux, agonist mode. activation, % at 2 µM. actives 1% (n = 360,000). AID 504660; in the data active = activation above about 30%
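Agonism was scored from calcium flux recorded over 180 s (1 read/s) after pintool compound addition, following a 10-cycle baseline. Cells were inducible force-coupled HEK293 TREx D1, plated overnight at 30 C and loaded with no-wash calcium dye.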
D1 antagonist – blocks dopamine activation of the human D1 receptor; AID 504652; actives 3.2% (n = 360,000); HEK293 TREx D1 cells, calcium flux, dopamine EC80; stronger effect = lower value; activity change, negative = inhibition, % at 10 µM; in the data active = activity change below about -30%
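Allosteric or orthosteric antagonism assessed as attenuation of the calcium response to EC80 dopamine, added 180 s after compound, in induced HEK293 Trex D1 cells loaded with no-wash calcium dye.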
D3 antag – blocks the human D3 dopamine receptor; P35462; D3R cells, DiscoveRx beta-arrestin luminescence, antagonist mode; stronger effect = lower value; max response, negative = inhibition, %; actives 2.5% (n = 360,000); in the data active = max response below about -50%; inconclusive = no clear call, values can overlap the other calls
Target sequence (P35462 whole entry, looked up): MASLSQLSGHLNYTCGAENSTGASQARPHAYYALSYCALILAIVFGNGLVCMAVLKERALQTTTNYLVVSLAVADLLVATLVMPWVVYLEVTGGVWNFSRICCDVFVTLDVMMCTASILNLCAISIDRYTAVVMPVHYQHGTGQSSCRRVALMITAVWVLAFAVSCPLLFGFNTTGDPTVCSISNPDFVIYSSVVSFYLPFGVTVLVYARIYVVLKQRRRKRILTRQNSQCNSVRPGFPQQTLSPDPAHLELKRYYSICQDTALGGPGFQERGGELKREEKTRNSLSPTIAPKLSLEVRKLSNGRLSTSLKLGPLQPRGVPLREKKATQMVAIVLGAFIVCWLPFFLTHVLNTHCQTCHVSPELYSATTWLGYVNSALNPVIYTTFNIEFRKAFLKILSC
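Cells expressing the human receptor were seeded at 1500 cells/well, incubated overnight at 37 degrees C in 5% CO2, then exposed to library compounds with dopamine controls for 90 minutes at 37 degrees C before luminescent detection.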
DRD3 agonist – D3 dopamine receptor (human) agonism; P35462; D3R DiscoveRx beta-arrestin cells, luminescence, 90 min; max activation, %; actives 0.58% (n = 410,000); in the data active = max activation above about 30%
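Cells at 1500/well, incubated overnight, then treated with pinned compounds (dopamine as control) for 90 min at 37 degrees C. DiscoveRx reagent added for 30 - 60 minutes at room temperature; luminescence read.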
ERG Ets-DNA blk – inhibitors of human ERG Ets domain-DNA interaction; P11308; fluorescence polarization, His-ERG Ets domain / labelled DNA; Potency, µM (titrated, usually from 76.9 µM), hits mostly inhibitors; actives 0.028% (n = 370,000); active = well fitted inhibition curve with a large enough effect in the polarisation, with a control signal flat; inconclusive = small, poorly fitted or top-dose-only effect, or effect the other way, or a change in a side signal; inactive = no such curve, though single readings can be large or run the other way; the % refers to the polarisation;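 note: polarization taken with two DNA probes labelled with fluorescein and Texas red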
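His-tagged ERG Ets domain (1 uM in the protein solution; 300mM KCl, 50mM Tris-HCl, 1mM EDTA, 1mM DTT, pH 7.5) received compound, then a probe mix of 5 nM fluorescein-DNA and 100nM Texas-615-DNA. Fluorescence polarization was read for both dyes.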
D1 potentiator – enhances dopamine response at the human D1 receptor. actives 0.036% (n = 360,000). AID 504651. potentiation, % at 10 µM. P21728. HEK293 TREx D1 cells, calcium flux, dopamine EC20 potentiation; in the data active = potentiation above about 30%
Each line names hits and unclear results; the compound was inactive in the other large screens; ! = repeats disagree. An excerpt weighted towards active compounds, which were near 6.1% of everything screened.

COc1ccc(CC(=O)Nc2ccccc2N2CCCC2)cc1OC	none
O=C1c2ccccc2S(=O)(=O)c2cc(C(=O)N3CCN(c4ccc(Cl)cn4)CC3)ccc21	DRD3 agonist 43.9 (no result: D1 agonist, D1 antagonist, D1 potentiator)
O=C(Cc1ccc(Br)cc1)Nc1ccc(S(=O)(=O)N2CCCC2)cc1	none (no result: D3 antag, DRD3 agonist, ERG Ets-DNA blk)
COC(=O)c1sc(-c2ccccc2)cc1NC(=O)Nc1ccccc1Cl	none (no result: D3 antag)
C=CCOc1ccccc1CN1CCC(Oc2cc(C(=O)NC3CC3)ccc2OC)CC1	D1 antagonist -74
Cc1ccc(NC(=O)CN(C)C(=O)c2ccc(C(F)(F)F)cc2)cc1	D1 antagonist -32.2
COc1ccc(N2CCN(C(=O)c3cnc(SC)nc3C)CC2)cc1	D1 antagonist -63 (no result: D3 antag)
O=C(Cn1c(=O)oc2cc(S(=O)(=O)N3CCCC3)ccc21)N1CCN(c2ccccc2)CC1	D3 antag -58
CC(C)(C)c1ccc(-c2noc(CCC(N)=O)n2)cc1	D1 antagonist -39.8
CCn1c(-c2ccc(S(=O)(=O)N3CCOCC3)cc2)csc1=Nc1ccc(C)c(Cl)c1	D1 antagonist -36.7 (no result: D3 antag)
COc1cc(C2c3c(c(C)c(C)oc3=O)Oc3c(C)c(C)oc(=O)c32)ccc1OS(=O)(=O)c1ccc(C)cc1	none
Cc1ccc(-c2csc3nc(CN(C)Cc4ccccc4)[nH]c(=O)c23)cc1	D1 antagonist -36
COc1ccc(C2=NS(=O)(=O)N(C)C(C(=O)Nc3ccc4c(c3)OCO4)=C2)cc1	D3 antag -103
CCN(Cc1ccccc1OC)CC1CCCN(CCc2cccc(OC)c2)C1 (stereo not given)	none
Cc1ccc(C(=O)Oc2ccc(N3C(=O)CCC3=O)c(C)c2)cc1	none
CCc1ccc(OCC(=O)NCc2nc(-c3cccc(C)c3)no2)c(Br)c1	D1 agonist 38.1 (no result: D3 antag)
Cc1cc(C(=O)N/N=C\c2cc(C(C)(C)C)c(O)c(C(C)(C)C)c2)n[nH]1	none
CC(=O)C1=C(O)C(=O)N(Cc2cccnc2)C1c1ccc(O)cc1 (stereo not given)	none
CC1(C)CC(=O)c2cc(OCC(=O)NCCCN3CCN(c4ccccc4F)CC3)ccc2O1	D1 antagonist -81.1, D3 antag -54.5
CC(=O)c1cccc(NC(=O)CC2CCCC2)c1	none
CC(C)CCNC(=O)CN1C(=O)COc2ccc(S(=O)(=O)N3CCOCC3)cc21	D1 antagonist -47 (no result: D3 antag)
CCC(c1nnnn1-c1ccc2c(c1)OCCO2)N1CCN(C/C=C/c2ccccc2)CC1 (stereo not given)	DRD3 agonist 66 (no result: D1 agonist, D1 antagonist, ERG Ets-DNA blk, D1 potentiator)
COc1ccc(NC(=O)CCS(=O)(=O)c2ccc(OC)cc2)cc1	D1 antagonist -41.7
O=C(NC(c1ccc(F)cc1)c1ccc2ccccc2n1)C1CCN(CCOc2ccc(Cl)cc2Cl)CC1 (stereo not given)	none (no result: D1 agonist, D1 antagonist, ERG Ets-DNA blk, D1 potentiator)
CSc1nnc(C)c(/C=C/Nc2ccc(C)cc2)n1	D1 agonist 45.5, D3 antag inconclusive
CC1OC1c1ccc(-c2ccc(C3OC3C)cc2)cc1 (stereo not given)	none (no result: D1 agonist, D1 antagonist, D1 potentiator)
OC1(c2cccc(C(F)(F)F)c2)CCN(c2ncnc3c2[nH]c2ccc(F)cc23)CC1	DRD3 agonist 40
COc1ccccc1NC(=O)Cn1c(=O)n(Cc2ccccc2)c(=O)c2c3c(sc21)CN(C(C)=O)CC3	none (no result: D3 antag)
COc1cc(NC(=O)C2CC(c3cccc(Br)c3)=NO2)cc(OC)c1OC (stereo not given)	none
Cc1nn(CCCC(=O)NCc2ccccc2Br)c(=O)c2c1sc1ccccc12	none (no result: D3 antag)
CC1CCN(CCCCOc2ccc(F)cc2)CC1	D3 antag -59
Cc1ccc2c(c1)c1c3n2CCN(C(=O)CN2CCN(C)CC2)C3CCC1 (stereo not given)	D3 antag inconclusive
O=C(N=c1ccn(-c2nc3ccccc3nc2NS(=O)(=O)c2ccc(Cl)cc2)cc1)c1ccccc1Cl	D1 agonist 89 (no result: D3 antag, DRD3 agonist, ERG Ets-DNA blk)
CCOc1cc(CNc2ccc(N3CCOCC3)cc2)cc(Br)c1OCC	DRD3 agonist 37.4
COC(=O)CSc1nc2ccc(C)cc2[nH]1	D1 antagonist -36
Cc1ccc([N+](=O)[O-])cc1NC(=O)Nc1ccc(S(N)(=O)=O)cc1	D1 antagonist -79
CSc1cccc(NC(=O)Nc2ccc(Cl)cc2)c1	D1 antagonist -33, D3 antag inconclusive
CCCN(CC(=O)Nc1ccc(F)c(F)c1F)C(=O)C1CC(=O)N(Cc2ccccc2)C1 (stereo not given)	ERG Ets-DNA blk 35.5µM
O=C(NCCCCNC(=O)c1cccnc1Cl)c1cccnc1Cl	none
Cc1ccc(OCc2cc(C(=O)N(CCO)Cc3cccs3)no2)cc1C	D1 antagonist -45.2
CCOC(=O)c1[nH]c2ccccc2c1NC(=S)Nc1cccc(C)c1	D3 antag -53
COc1cc(/C=C/C(=O)OCC(=O)NC(=O)C2COc3ccccc3O2)ccc1OC(F)F (stereo not given)	none (no result: D1 agonist, D1 antagonist, D1 potentiator)
Cc1cc2nc(NC(=O)C3(C)CCN3C(=O)C(C)C)[nH]c2cc1C (stereo not given)	DRD3 agonist 66 (no result: D1 agonist, D1 antagonist, ERG Ets-DNA blk, D1 potentiator)
CCc1nc2nc(C)c(NS(=O)(=O)c3ccc(C)cc3)c(=O)n2[nH]1	none (no result: D3 antag)
O=C(c1cc(-c2ccccc2)nc2ccccc12)N1CCCC1	none
COc1ccccc1NS(=O)(=O)c1cccc(C(=O)NN=C2CCCCCC2)c1	none
CC(C)(C)C1=CC(=Nc2ccccc2N)C=C(C(C)(C)C)C1=O	D3 antag -50.9 (no result: ERG Ets-DNA blk)
COC(=O)CCSc1cc(NCCOC(C)=O)c([N+](=O)[O-])c2nonc12	none
Cc1cc(C)cc(-n2c(C)cc(C(=O)CSc3nnnn3C)c2C)c1	D1 agonist 41, D3 antag inconclusive
COc1cc2c(cc1OC)C(c1ccccc1)N(C(=O)CCl)CC2 (stereo not given)	D1 antagonist -31.7, D3 antag -62.1
CCOc1ccc(OCC)c(S(=O)(=O)NCc2ccc3c(c2)OCO3)c1	D3 antag inconclusive (no result: D1 potentiator)
c1ccc(N2CCN(c3ncnc4[nH]ncc34)CC2)cc1	D1 antagonist -34.6 (no result: D3 antag)
Clc1ccc(OCCCn2cncn2)cc1Cl	D1 agonist 56.0
N/C(=N\OC(=O)COc1ccccc1Cl)c1ccccn1	none
Cc1cccc(-c2nnc(N)s2)c1	none
COc1ccccc1NC(=O)Cc1coc2cc(C)ccc12	none
CSc1nc(-c2ccccc2)nc(N2CCCC2)c1C(C)=O	none
O=C(O)c1ccc(CSc2nnnn2-c2ccc(F)cc2)cc1	D1 antagonist -31
Cc1ccc(S(=O)(=O)N(Cc2ccccc2)Cc2ccco2)cc1	D1 antagonist -31
CC1=C(C(=O)Nc2ccc(C)cc2C)C(c2ccc(C(=O)O)cc2)n2nc(SCc3ccccc3)nc2N1 (stereo not given)	D1 antagonist -59 (no result: D3 antag)
Cn1c(=O)c2nc(SCC(=O)Nc3ccc(OC(F)(F)F)cc3)n(C)c2n(C)c1=O	none (no result: D1 antagonist, D3 antag)
COc1cc(/C=C2\SC(c3ccc(C)cc3)=NC2=O)cc(OC)c1O	D3 antag -53.5
COc1ccc(-n2c(=O)c3c(c4cc(OC)ccc4n3C)n(Cc3cc(C)ccc3C)c2=O)cc1	D1 antagonist -74 (no result: D3 antag)
O=C(NCc1ccon1)C1CCC(=O)N(Cc2cccc(C(F)(F)F)c2)C1 (stereo not given)	none
O=C(Nc1ccn(CCCNCCc2ccccn2)c(=O)n1)OCc1ccccc1	none (no result: D1 agonist, D1 antagonist, ERG Ets-DNA blk, D1 potentiator)
CCOc1cc(/C=N/NC(=O)c2cc(-c3cccc(OC)c3)nc3ccccc23)ccc1O	DRD3 agonist 35 (no result: D1 agonist, D1 antagonist, D1 potentiator)
